As usually defined, the Inhibition is the change of the read-out against control, counted positive when it falls. Read a low Inhibition as little suppression.

The test system of this test is Plasmodium falciparum. In words: GSK_TCMDC: Inhibition of Plasmodium falciparum Dd2 in whole red blood cells, using parasite LDH activity as an index of growth. Test compounds present at 2uM. In kind it is functional.
For the compound `Cc1ccc(CN2CCC(C(=O)Nc3ccc(-c4cc5ccccc5[nH]4)cc3)CC2)o1`, the Inhibition was 40%. The compound `O=C(NC1CCCCN(Cc2ccccc2O)C1)c1cccc(C(F)(F)F)c1.O=C(O)C(F)(F)F` (stereo unspecified) yielded an Inhibition of 64%.

`CCCc1cn2c3c(cc(C(=O)N[C@@H](Cc4ccccc4)[C@H](O)CNC4CCCCC4)cc13)N(CC)S(=O)(=O)CC2.O=CO` had an Inhibition of 98%. As for `CCCC1(NC[C@@H](O)[C@H](Cc2ccccc2)NC(=O)c2cc(NCC)cc(N3CCCCS3(=O)=O)c2)CCCCC1.Cl`, the Inhibition was determined as 98%. `O=C(/C=C/c1ccc(Cl)c(Cl)c1)NCCCCN1CCCN(C(=O)Nc2ccc(Cl)c(Cl)c2)CC1` gave an Inhibition of 1%.

Compound `Cl.Ic1cc(Nc2ncnc3ccsc23)ccc1OCc1ccccc1` came in with an Inhibition of 81%. With `CCN(Cc1ccccc1)C1CCN(Cc2cc(Br)ccc2O)CC1.O=C(O)C(=O)O` the figure was 97%.

Take `Br.CCCC1N=C(N)N=C(N)N1c1ccc(CC)cc1` (stereo unspecified): the Inhibition stood at 4%. As for `Brc1ccc(C=NNc2nc3ccccc3[nH]2)cc1`, the Inhibition is 90%. As to `Nc1cccc(CNCc2cccc(-c3ccc(-c4nc5cc(C(F)(F)F)ccc5[nH]4)cc3)c2)c1.O=C(O)C(F)(F)F`, the Inhibition worked out at 98%.

On to `CN1CCCN(c2ccnc3cc4c(cc23)N(C(=O)c2ccc(Cl)cc2Cl)CC4)CC1.Cl`, for which the Inhibition is given as 51%. The result for `O=C(Nc1ccc(Oc2ccccc2)cc1)N(Cc1ccc(-c2ccc(CN3CCNCC3)cc2)cc1)C1CCN(Cc2ccccc2)CC1.O=C(O)C(F)(F)F` reads 73%; that for `Br.c1ccc(-c2ccc(-c3csc(Nc4ccncc4)n3)cc2)cc1`, 97%; that for `O=C(Nc1ccc(OC2CCN(Cc3ccc(F)cc3)C2)c(Cl)c1)c1ccc(F)cc1.O=C(O)C(F)(F)F` (stereo unspecified), 94%. In the case of `COc1ccc2nccc([C@@H](O)CN3C4CCC3CC(NCc3ccc5c(n3)NC(=O)CS5)C4)c2n1.Cl` (stereo partly specified), the Inhibition amounted to 11%.

As for `COc1cccc(CCc2nc3c(N4CCC(Cc5ccccc5)CC4)cccc3n2CC2CNCCO2)c1.O=C(O)C(F)(F)F` (stereo unspecified), the Inhibition came out at 96%. `Br.CCOC(=O)c1c(CNc2ccncc2)n(C)c2cc(Br)c(OC(C)=O)cc12` showed an Inhibition of 93%. In turn, `Cc1cccc(C(=O)Nc2ccnc(N3CCCN(Cc4cccc(O)c4)CC3)c2)c1.O=C(O)C(F)(F)F` had an Inhibition of 13%.

For the compound `O=C(c1cc(-c2cccs2)n[nH]1)N1CCN(S(=O)(=O)c2ccc(Cl)s2)CC1`, the Inhibition was determined as 80%. For `Cl.Nc1nc(N)c2c(ccc3nn(Cc4cccnc4)cc32)n1`, the Inhibition was determined as 0%. `COc1cc2c(cc1OCCN1CCC(N)CC1)N(C(=O)/C=C/c1ccccc1Cl)CC2.Cl`: the Inhibition turned out to be 18%. `CCCc1cc(N2CCC(N(CC)CC)C2)nc(Nc2ccc(OC)cc2)n1` (stereo unspecified) gave an Inhibition of 4%. `COc1ccc(-c2ccc(NC(=O)c3cccc(C#N)c3)cc2)cc1CN1CCCC(C(N)=O)C1.O=C(O)C(F)(F)F` (stereo unspecified) returned an Inhibition of 44%. As for `COCn1ccc2c3c(N)nc(N)nc3ccc21`, the Inhibition was found to be 1%. `CCCC(CNCc1cccc(OC(F)(F)F)c1)CNc1cc(=O)c2ccccc2[nH]1` (stereo unspecified) registered an Inhibition of 95%. On to `Cc1cccc2nc(-c3ccc(-c4ccc(NC(=O)Nc5cccc(C#N)c5)cc4)s3)[nH]c12`, for which the Inhibition turned out to be 100%.

Values taken from ChEMBL document CHEMBL1157539, “Thousands of chemical starting points for antimalarial lead identification” (Nature, 2010).
